Our source for the outcome, activation and inhibition values is PubChem BioAssay.

SMILES strings stand for the structures. For part of these data: Potency and affinity values are given separately. The source made the active and inactive calls.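 How the source made its calls, unless noted: active means primary screen active and over 50% activation in each of two duplicate runs; inactive means the rest.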

Experiment [1] deals with TRPC4 beta (transient receptor potential cation channel C4), mouse. The experiment in a line: TRPC4 cation channel opening, retest – cell-based, Fluo4 calcium, HEK293 TRPC4beta/mu-opioid, duplicates, 10 µM, confirmation (AID 2426;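 active means fluorescence ratio normalized to control raised more than 50% in primary screen plus both repeat runs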;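 on activation: percent rise of integrated ratio over buffer wells lacking compound which define 0%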). The note with it: Fluo4 calcium fluorescence, at 10 µM; active compounds read high.
Experiment [2] deals with transient receptor potential cation channel C4 beta (TRPC4), mouse. Nature of the experiment: TRPC4 cation channel opening, second retest – cell-based, second round, Fluo4, HEK293 TRPC4beta/mu-opioid, 1 µM, confirmation (AID 2461).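 On activation: 0% = wells without test compound as baseline of integrated fluorescence ratio.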 Conditions: Fluo4 calcium fluorescence, at 1 µM; active compounds read high.
Experiment [3] deals with TRPC4 (transient receptor potential cation channel C4 beta), mouse. Nature of the experiment: potentiation of DAMGO EC20 TRPC4 response – cell-based, second round, Fluo-4, HEK293 TRPC4beta/mu-opioid, 1 µM, confirmation (AID 2554;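 active means primary screen hit whose fluorescence ratio, in both repeats, exceeds the weak agonist control mean by 3 SD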). The note with it: DAMGO EC20, Fluo-4 calcium flux, at 1 µM; active compounds read high. On the technique in general: Calcium flux is commonly read through the fluorescence of an indicator in the cells.

The test system of experiment [4] is TRPC4 beta (transient receptor potential cation channel C4), mouse. Nature of the experiment: potentiation of DAMGO EC20 TRPC4 response – cell-based, Fluo-4, HEK293 TRPC4beta/mu-opioid, confirmation (AID 2555;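 active means primary screen hit whose calcium fluorescence ratio, in both repeats, exceeds the weak agonist control mean by 3 SD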). Conditions: DAMGO EC20, Fluo-4 calcium flux, at 10 µM; active compounds read high.
For experiment [5], the target named is Short transient receptor potential channel 4 (Mus musculus) (UniProt Q9QUQ5). The experiment in a line: blockers of DAMGO-evoked TRPC4 calcium flux – cell-based, Fluo4, HEK293 TRPC4beta/mu-opioid, confirmation (AID 2636;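 active means calcium signal cut by more than 3 SD below the full-agonist control yet still positive, in both repeats and the earlier primary screen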). Conditions: at 10 µM; active compounds read high.
Short transient receptor potential channel 4 (Mus musculus), sequence (Q9QUQ5 whole entry, looked up): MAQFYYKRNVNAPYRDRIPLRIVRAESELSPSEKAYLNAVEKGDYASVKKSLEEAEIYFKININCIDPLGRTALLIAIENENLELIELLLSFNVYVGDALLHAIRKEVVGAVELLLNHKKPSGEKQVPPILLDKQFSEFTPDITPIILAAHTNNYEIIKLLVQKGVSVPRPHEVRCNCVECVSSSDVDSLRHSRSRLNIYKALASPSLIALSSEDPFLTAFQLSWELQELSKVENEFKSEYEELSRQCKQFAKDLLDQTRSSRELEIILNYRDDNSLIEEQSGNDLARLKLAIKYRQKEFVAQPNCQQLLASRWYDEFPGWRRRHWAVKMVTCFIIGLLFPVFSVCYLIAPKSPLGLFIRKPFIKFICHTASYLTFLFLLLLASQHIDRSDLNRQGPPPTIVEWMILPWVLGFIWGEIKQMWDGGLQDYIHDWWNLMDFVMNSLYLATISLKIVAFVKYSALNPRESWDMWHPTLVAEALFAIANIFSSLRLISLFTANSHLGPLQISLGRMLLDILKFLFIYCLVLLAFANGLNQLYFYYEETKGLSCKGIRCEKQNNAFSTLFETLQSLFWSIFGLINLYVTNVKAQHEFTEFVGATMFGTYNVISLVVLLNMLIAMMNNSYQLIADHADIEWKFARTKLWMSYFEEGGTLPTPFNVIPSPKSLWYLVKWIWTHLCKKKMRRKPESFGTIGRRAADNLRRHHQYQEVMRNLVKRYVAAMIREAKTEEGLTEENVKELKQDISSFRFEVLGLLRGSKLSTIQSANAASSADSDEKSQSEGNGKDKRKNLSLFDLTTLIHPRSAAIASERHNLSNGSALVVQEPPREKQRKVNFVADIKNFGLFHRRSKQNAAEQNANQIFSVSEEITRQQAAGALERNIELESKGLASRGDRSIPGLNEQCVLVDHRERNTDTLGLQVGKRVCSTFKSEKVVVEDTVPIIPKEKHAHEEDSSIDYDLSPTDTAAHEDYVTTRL
Experiment [6] has the same target. The experiment in a line: blockers of DAMGO-evoked TRPC4 calcium flux – cell-based, second round, Fluo4, HEK293 TRPC4beta/mu-opioid, 1 µM, confirmation (AID 2637;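 active means calcium signal ratio cut to more than 3 SD under the fully stimulated control mean yet still positive, in both repeats and the primary screen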). Conditions: at 1 µM; active compounds read high.
Experiment [7] shares this target. Nature of the experiment: potentiation of DAMGO-evoked TRPC4 calcium signal – cell-based, HEK293 TRPC4/mu-opioid, Fluo-4 calcium, EC20 DAMGO, dose response (AID 434941;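 active means earlier screen potentiator hit that boosts the TRPC4 ion channel at some dose, with a dose response; inactive means no potentiation, no dose response, or not a prior hit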;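 further: calcium entry triggered by an EC20 dose of DAMGO at the co-expressed mu-opioid receptor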).
Experiment [8] shares this target. The experiment in a line: block of DAMGO-driven TRPC4 calcium entry – cell-based, HEK293 TRPC4/mu-opioid, Fluo-4 calcium, dose response (AID 434942;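 active means primary screen inhibitor hit that blocks the TRPC4 channel at some tested dose, yielding a dose curve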).
The target of experiment [9] is Short transient receptor potential channel 6 (Mus musculus) (UniProt Q61143). The experiment in a line: TRPC6 blockade by TRPC4 inhibitor hits – cell-based, HEK293, membrane potential dye, duplicate, selectivity assay for TRPC4 inhibitor project, confirmation (AID 434948;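 active means active in primary screen and both duplicates, each dropping signal beyond three positive-control SD with fluorescence still positive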). The note with it: HEK293 TRPC6, membrane potential dye fluorescence, at 10 µM, stimulated with maximal-effect acetylcholine; active compounds read high.
Short transient receptor potential channel 6 (Mus musculus), sequence (Q61143 whole entry, looked up): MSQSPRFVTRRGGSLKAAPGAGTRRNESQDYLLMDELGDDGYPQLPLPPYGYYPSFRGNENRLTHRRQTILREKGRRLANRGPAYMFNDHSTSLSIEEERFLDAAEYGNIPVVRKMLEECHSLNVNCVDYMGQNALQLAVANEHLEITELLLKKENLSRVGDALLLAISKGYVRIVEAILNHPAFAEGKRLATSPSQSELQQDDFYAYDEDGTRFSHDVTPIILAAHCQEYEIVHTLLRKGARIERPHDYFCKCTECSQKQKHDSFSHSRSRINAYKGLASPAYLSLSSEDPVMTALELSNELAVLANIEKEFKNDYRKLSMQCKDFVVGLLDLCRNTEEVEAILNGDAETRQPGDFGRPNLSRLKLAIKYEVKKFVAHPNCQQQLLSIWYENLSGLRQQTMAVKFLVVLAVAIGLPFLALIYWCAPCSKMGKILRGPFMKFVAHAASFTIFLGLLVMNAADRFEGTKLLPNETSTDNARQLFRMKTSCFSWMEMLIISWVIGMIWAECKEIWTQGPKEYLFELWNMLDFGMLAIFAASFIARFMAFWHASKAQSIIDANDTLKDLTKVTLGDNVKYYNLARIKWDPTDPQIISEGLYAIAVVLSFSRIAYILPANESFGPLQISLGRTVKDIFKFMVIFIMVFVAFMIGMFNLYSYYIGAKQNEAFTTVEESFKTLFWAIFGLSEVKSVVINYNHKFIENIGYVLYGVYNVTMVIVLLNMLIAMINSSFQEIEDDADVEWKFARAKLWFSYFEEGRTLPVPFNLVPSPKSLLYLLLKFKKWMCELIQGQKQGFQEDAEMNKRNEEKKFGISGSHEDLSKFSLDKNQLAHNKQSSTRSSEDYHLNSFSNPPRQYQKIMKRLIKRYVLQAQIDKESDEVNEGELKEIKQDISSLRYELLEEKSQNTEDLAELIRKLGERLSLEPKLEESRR

Experiment [10] shares this target. Nature of the experiment: TRPC6 opening by TRPC4 activator hits – cell-based, HEK293, membrane potential dye, duplicate, selectivity assay for TRPC4 activator project, confirmation (AID 434950;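 active means membrane potential signal rise above negative control mean plus 3 SD in both duplicates, also active in the earlier TRPC4 screen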;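 on activation: 0% = buffer only wells and 100% = acetylcholine maximal-effect wells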). Conditions: HEK293 TRPC6, membrane potential fluorescence, at 10 µM; activation: active compounds read high; outcome: activation.
Experiment [11] has the same target. The experiment in a line: positive modulators of mouse TRPC6 channel – HEK293 cells, membrane potential dye, duplicate, selectivity assay for TRPC4 potentiator project, confirmation (AID 434952;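 active means compound raising the membrane signal above positive-control mean plus 3 SD in both repeats, and a primary screen hit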). Conditions: HEK293 TRPC6, membrane potential dye fluorescence, at 10 µM, maximal acetylcholine added after compound; active compounds read high.
Experiment [12] has as its target Short transient receptor potential channel 4 (Mus musculus) (UniProt Q9QUQ5). The experiment in a line: calcium flux activators in TRPC4/5HT1a cells, counter-screen for TRPC4 activator project, cell-based, second counter screen, HEK293 TRPC4/5HT1a, Fluo-4 (AID 434977;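 active means calcium signal rise above buffer-control mean plus 5 SD in both duplicates, and also a hit in the primary screen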;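 on activation: plate controls were assay buffer for no effect and maximal serotonin response for full effect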). The note with it: Fluo-4 calcium flux, at 10 µM; active compounds read high.
Experiment [13] is described as follows: serotonin-gated TRPC4 signal block – cell-based, second counter screen, HEK293 TRPC4/5HT1a, Fluo-4, counter-screen for TRPC4 inhibitor project, confirmation (AID 434978;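 active means primary screen active whose calcium signal fell more than 3 SD beyond the full-serotonin control mean in both duplicate plates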;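 on outcome: serotonin given first at submaximal then at maximal dose after compound preincubation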). Conditions: Fluo-4 calcium flux, at 10 µM, serotonin added to trigger calcium flux; active compounds read high.
The subject of experiment [14] is TRPC4 (mouse), co-expressed with 5HT1a in HEK293. The experiment in a line: enhancement of serotonin-evoked TRPC4 response – cell-based, second counter screen, HEK293 TRPC4/5HT1a, Fluo-4, counter-screen for TRPC4 potentiator project, confirmation (AID 434979;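 active means signal rise over 3 SD above mean of control wells given weak agonist, in both repeats and first screen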). The note with it: Fluo-4 calcium flux, at 10 µM, serotonin added at its EC20 dose; active compounds read high. A general note: The purpose of a counterscreen is to sort out artefacts and off-target activity.

Experiment [15] can be described thus: nonspecific calcium rise without TRPC4 – cell-based, HEK293 mu-opioid receptor line, counter-screen for TRPC4 activator project, confirmation (AID 449723;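 active means hit in primary screen, with calcium signal over 5 SD above buffer well mean in both duplicates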;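 further: counter screen cells carry the mu-opioid receptor alone and lack TRPC4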). Conditions: HEK293 mu-opioid cells, Fluo-4 calcium fluorescence, at 10 µM; active compounds read high.
Experiment [16] can be described thus: nonspecific potentiation of DAMGO calcium response – cell-based, HEK293 mu-opioid receptor line, counter-screen for TRPC4 allosteric potentiator project, confirmation (AID 449724;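 active means calcium signal rise more than 3 SD above the low-dose agonist control mean, in both duplicate plates and the primary screen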;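 further: HEK293 cells carrying mu-opioid receptor only with no TRPC4 channel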). The note with it: HEK293 mu-opioid receptor cells, Fluo-4 calcium flux, at 10 µM, compound added before EC20 DAMGO stimulus; active compounds read high.

Take `COc1ccc(C2Nc3ccccc3C(=O)N2Cc2ccco2)cc1COc1ccc(NC(C)=O)cc1` (stereo not given): the outcome in experiment [1], in experiment [2], in experiment [3], in experiment [4], in experiment [5] and in [6] was inactive. In addition, the result in [7], in experiment [8], in experiment [9], in experiment [11], in [12] and in experiment [13] was inactive. Also, the outcome in experiment [14], in experiment [15] and in experiment [16] was inactive. In addition, the activation in experiment [10] was 29% (active).

With `Cc1nc(NCC(c2ccccc2)N(C)C)c2c(C)c(C)sc2n1` (stereo not given), the activation in experiment [1] is 204% (active); in [2] it was 78% (active); in experiment [12], 27.8% (active). Besides, the outcome in experiment [3], in [4], in experiment [5], in [6], in experiment [7] and in experiment [8] was inactive. Besides, the outcome in experiment [9], in experiment [10], in experiment [11], in [13], in [14] and in [15] was inactive. Besides, the result in experiment [16] was inactive.

Take `COc1ccc(C(CNC(=O)CN2C(=O)NC3(CCCC3)C2=O)N(C)C)cc1` (stereo not given): the activation in [1] was 121% (active). Moreover, the result in experiment [2], in experiment [3], in experiment [4], in experiment [5], in [6] and in [7] was inactive. Also, the outcome in experiment [8], in [9], in experiment [10], in experiment [11], in experiment [12] and in experiment [13] was inactive. Also, the outcome in experiment [14], in experiment [15] and in experiment [16] was inactive.

Take `COc1ccc(-c2nc(CN3CCC(C(=O)NC4CCCC4)CC3)c(C)o2)cc1OC`: the figures for the activation in experiment [1], in experiment [2] and in experiment [10] were 152% (active), 70% (active) and 57% (active), respectively. For the same molecule, the outcome in [3], in experiment [4], in experiment [5], in experiment [6], in experiment [7] and in [8] was inactive. For the same molecule, the molecule was called inactive in experiment [9], in [11], in [12], in experiment [13], in experiment [14] and in [15]. Besides, the outcome in [16] was inactive.

For the molecule `COc1ccc(C(CCNCc2ccc(N(C)C)cc2)c2ccccc2OC)cc1` (stereo not given), the activation is 133% (active) in experiment [1] and 8.8% (active) in experiment [12]. Also, the outcome in [2], in experiment [3], in [4], in experiment [5], in experiment [6] and in experiment [7] was inactive. Besides, the outcome in experiment [8], in experiment [9], in experiment [10], in experiment [11], in experiment [13] and in [14] was inactive. Further, the result in experiment [15] and in [16] was inactive.

With `CCCCN(CC)CCNC(=O)c1cc2c(C)nc3ccccc3c2o1`, the activation in experiment [1] is 128% (active); in experiment [12], 42.6% (active). In addition, the result in experiment [2], in [3], in [4], in experiment [5], in experiment [6] and in experiment [7] was inactive. Moreover, the result in [8], in [9], in experiment [10], in experiment [11], in [13] and in experiment [14] was inactive. For the same molecule, the result in experiment [15] and in experiment [16] was inactive.

On to `Fc1ccc(C2CCNCC2COc2ccc3c(c2)OCO3)cc1` (stereo not given), for which the activation in [1] is 202% (active); in experiment [12] it was 26.8% (active); in [15] it was 15.8% (active). For the same molecule, the result in experiment [2], in experiment [3], in experiment [4], in experiment [5], in experiment [6] and in experiment [7] was inactive. Further, the outcome in experiment [8], in experiment [9], in experiment [10], in experiment [11], in experiment [13] and in [14] was inactive. For the same molecule, in experiment [16], the outcome was inactive.

For the molecule `Cc1ccc(N2CCN(c3ccc(NCc4nc5ccccc5n4C)cc3)CC2)cc1`, the activation in experiment [1] is 79% (active). Moreover, the result in experiment [2], in experiment [3], in experiment [4], in experiment [5], in experiment [6] and in [7] was inactive. The outcome in experiment [8], in [9], in experiment [10], in experiment [11], in experiment [12] and in experiment [13] was inactive. The result in [14], in experiment [15] and in [16] was inactive.

With `Cc1csc2c(N3CCN(C(=S)Nc4ccc(F)cc4F)CC3)ncnc12`, the activation in experiment [1] was 126% (active); in experiment [12], 40.5% (active). The outcome in [2], in experiment [3], in experiment [4], in experiment [5], in experiment [6] and in experiment [7] was inactive. The outcome in experiment [8], in [9], in [10], in experiment [11], in experiment [13] and in experiment [14] was inactive. Moreover, the outcome in experiment [15] and in [16] was inactive.

For `Cc1sc2ncnc(NCC(C)(C)N3CCOCC3)c2c1C`, the activation in experiment [1] was 178% (active); in experiment [2] it was 109% (active); in [12], 62.7% (active). Further, the outcome in [3], in experiment [4], in experiment [5], in [6], in [7] and in experiment [8] was inactive. Besides, the molecule was called inactive in experiment [9], in [10], in experiment [11], in experiment [13], in [14] and in [15]. Moreover, in experiment [16], the outcome was inactive.

`COc1ccc(-n2cc(CNCCc3ncc(C)[nH]3)c(-c3ccccc3Cl)n2)cc1`: the results for the activation in experiment [1] and in experiment [10] were 214% (active) and 30% (active), respectively. In addition, the outcome in experiment [2], in experiment [3], in [4], in experiment [5], in [6] and in experiment [7] was inactive. For the same molecule, the result in experiment [8], in experiment [9], in [11], in experiment [12], in experiment [13] and in experiment [14] was inactive. Further, the result in [15] and in experiment [16] was inactive.

On to `CCN1CCN(c2c(S(=O)(=O)c3ccc(C)c(C)c3)cnc3ccc(F)cc23)CC1`, for which the activation in [1] is 106% (active); in experiment [10], 50% (active). Also, the result in experiment [2], in experiment [3], in experiment [4], in experiment [5], in [6] and in experiment [7] was inactive. For the same molecule, the result in [8], in experiment [9], in experiment [11], in [12], in [13] and in [14] was inactive. For the same molecule, the result in experiment [15] and in experiment [16] was inactive.

Turning to `NCCCn1c(C(=O)c2cc(Cl)c(N)c(Cl)c2)c2ccccc2[n+]1[O-]`, the activation in experiment [1] is 179% (active); in experiment [2], 103% (active); in [12], 67.1% (active). Also, the outcome in [3], in experiment [4], in experiment [6], in experiment [7], in experiment [8] and in experiment [9] was inactive. For the same molecule, the call in [10], in experiment [11], in experiment [14], in experiment [15] and in experiment [16] was inactive. Also, the results for the inhibition in [5] and in experiment [13] were 83% (active) and 14% (active), respectively.

On to `CCCCC(=O)NNC(=S)NC(=O)c1ccc(C)cc1`, for which the activation in [1] is 240% (active); in experiment [12], 15% (active). Besides, the result in [2], in experiment [3], in experiment [4], in [5], in [6] and in [7] was inactive. The result in experiment [8], in experiment [9], in [10], in experiment [11], in experiment [13] and in experiment [14] was inactive. In addition, the outcome in experiment [15] and in experiment [16] was inactive.

With `COc1ccc(CCN(C)CCC(=O)Nc2c(C)cc(C)cc2C)cc1OC`, the result in [1], in experiment [2], in [3], in experiment [4], in experiment [5] and in experiment [6] was inactive. Moreover, the outcome in experiment [7], in experiment [8], in experiment [9], in experiment [11], in experiment [13] and in experiment [14] was inactive. The outcome in experiment [15] and in experiment [16] was inactive. In addition, the activation in [10] was 48.5% (active); in experiment [12], 58.1% (active).
